An excerpt weighted towards active compounds, which were near 0.93% of everything screened.
TR SRC2 fluor cs – counter-screen for TRb-SRC2 inhibitors: fluorescence interference; TRb/SRC2 Texas Red total fluorescence interference; Potency, µM (top dose mostly 106 µM), for the others: at the top dose fluorescence change, negative = quenching; actives 0.29% (n = 280,000); active = well fitted curve in either direction with a large enough effect; inconclusive = small, poorly fitted or top-dose-only effect; note: potency is the fitted concentration of half-maximal effect; % is set by controls: 0 for no effect and ±100 for the full control effect
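Human TRb ligand-binding domain at 0.6 uM with 20 nM Texas Red SRC2 peptide in Tris buffer containing 1 uM T3 and 5% DMSO, incubated with compound 5 h at ambient temperature. Total fluorescence (555/632 nm) calculated as parallel + 2 × perpendicular.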
TRb-SRC2 inh – TRbeta-SRC2 interaction inhibition | P10828 | TRbeta-SRC2 peptide binding, fluorescence polarization; receptor liganded with 1 µM T3 | Potency, µM (highest dose often 106 µM), without a hit: at the highest dose activity change, negative = inhibition, hits mostly inhibitors | actives 0.065% (n = 280,000) | AID 1469; active = well fitted curve in the direction sought with a large enough effect; inconclusive = small, poorly fitted or top-dose-only effect, or another doubt; inactive = no such curve, though single readings can be large; an effect the other way counts as inactive or inconclusive;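 note: potency is the fitted concentration of half-maximal effect; plate controls were bound peptide for no effect and peptide without receptor for full effect; nearly all actives have a fitted effect of over 50% in size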
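Read-out is fluorescence polarization (555 nm excitation, 632 nm emission) of a Texas Red SRC2 coactivator peptide; loss of signal reflects blocked binding to human TRb ligand-binding domain in the presence of 1 uM T3.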
Coupling enz – counter-screen for Giardia aldolase inhibitors: coupling enzyme system | AID 2472 | coupling enzyme system counterscreen, AmpLite Red fluorescence | activity change, negative = inhibition, % at 58.2 µM, hits read low | actives 0.67% (n = 290,000); in the data active = activity change below about -30%; note: % is set by controls: 0 for no effect and ±100 for the full control effect
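Fluorescence at 525 nm excitation and 598 nm emission measured inhibition of the coupled detection system without aldolase. Compounds (at 57.5 uM final) were preincubated 10 min at room temperature with coupling enzyme reagent before a 20 min substrate/AmpLite Red step.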
RGS12 GoLoco inh-1 – inhibitors of human Gai1-RGS12 GoLoco interaction (red fluorophore); P63096; Gai1:RGS12 GoLoco peptide FP, rhodamine, 10 min; Potency, µM (top dose mostly 61.6 µM), inactives show top-dose activity, negative = inhibition, actives largely listed as inhibitors; actives 0.44% (n = 230,000); AID 880; active = well fitted inhibition curve with a large enough effect, not every such curve was filed as active; inactive = no such curve, though single readings can be large or run the other way; note: potency is the fitted concentration of half-maximal effect; % is set by controls: 0 for no effect and ±100 for the full control effect; nearly all actives have a fitted effect of over 30% in size
RGS12 GoLoco inh-2 – disrupts Gai1 binding to human RGS12 GoLoco peptide; shares compounds with RGS12 GoLoco inh-1; actives 50% (n = 110); Gai1/rhodamine-RGS12 GoLoco peptide fluorescence polarization; Potency, µM (top dose mostly 57.1 µM), without a hit: top-dose activity, negative = inhibition, usual class: inhibitors; active = well fitted curve in the direction sought with a large enough effect; inconclusive = small, poorly fitted or top-dose-only effect, or another doubt; inactive = no such curve, though single readings can be large; an effect the other way counts as inactive or inconclusive
Casp1 catalase – caspase-1 inhibition with catalase present. shares compounds with Coupling enz. 30 tested, under 10 active. Potency, µM (series often up to 57.5 µM), for the others: at the highest dose activity change, negative = inhibition, usual class: inhibitors. caspase-1 Ac-WEHD-AFC fluorescence rate, catalase buffer
CASP1 inh CRC – blocks human caspase-1 activity in concentration-response. shares compounds with Coupling enz. actives 20% (n = 60). purified caspase-1, fluorogenic substrate cleavage. Potency, µM (doses to about 57.5 µM), inactives show at the top dose activity change, negative = inhibition, hits mostly inhibitors
Casp7 confirm – confirmation of allosteric or competitive inhibitors of human caspase-7; 60 tested, under 10 active; shares compounds with Coupling enz; Potency, µM (doses to about 57.5 µM), without a hit: at the highest dose activity change, negative = inhibition, hits mostly inhibitors; recombinant caspase-7, fluorogenic substrate cleavage; active = well fitted inhibition curve with a large enough effect in the main read-out, with a control signal flat, not every such curve was filed as active; inconclusive = small, poorly fitted or top-dose-only effect, or a change in a side signal; inactive = no such curve, though single readings can be large or run the other way
Casp7 cysteine – caspase-7 inhibition with cysteine present; shares compounds with Coupling enz; caspase-7 enzyme with cysteine, fluorogenic substrate, redox counterscreen; Potency, µM (series often up to 57.5 µM), without a hit: at the top dose activity change, negative = inhibition, actives largely listed as inhibitors; 60 tested, under 10 active; AID 908
CASP7 redox cat – counter-screen for redox active caspase-7 inhibitors: catalase buffer | 30 tested, under 10 active | shares compounds with Coupling enz | Caspase-7 Ac-DEVD-AFC fluorescence rate, catalase buffer | AID 909 | Potency, µM (highest dose often 57.5 µM), inactives show at the highest dose activity, negative = inhibition, hits mostly inhibitors
CASP1 redox cys – inhibits caspase-1 in cysteine buffer, redox counter-screen | shares compounds with Coupling enz | recombinant caspase-1, fluorogenic substrate, cysteine buffer | Potency, µM (doses to about 57.5 µM), without a hit: at the top dose activity change, negative = inhibition, most hits filed as inhibitors | 60 tested, under 10 active | AID 929
Numbers without * were called inactive; ? = inconclusive; nt = no result given; [ ] = remark or other dose. Unless noted, calls come from the whole dose curve; as a rule, active = well fitted inhibition curve with a large enough effect in the main read-out, with a control signal flat; inconclusive = small, poorly fitted or top-dose-only effect, or a change in a side signal; inactive = no such curve, though single readings can be large or run the other way.

SMILES	TR SRC2 fluor cs	TRb-SRC2 inh	Coupling enz	RGS12 GoLoco inh-1	Casp1 catalase	CASP1 inh CRC	Casp7 confirm	Casp7 cysteine	CASP7 redox cat	CASP1 redox cys	others
O=C(CCn1c(=O)c2cccn2c2cccnc21)NCc1ccc(Cl)cc1	-1%	1%	nt	nt	nt	nt	nt	nt	nt	nt
N#CC1=C2SCN(Cc3ccccc3)CN2C(=O)CC1c1cccs1 (configuration not stated)	-4%	5%	-40*	-24%	-4%	-5%	-1%	1%	-7%	-2%
Cc1ccc(CNC(=O)C(C(C)C)N2Cc3ccccc3C2=O)cc1 (configuration not stated)	5%	-6%	nt	nt	nt	nt	nt	nt	nt	nt
O=C(Nc1ccc2c(c1)OCO2)[C@@H]1[C@@H]2C(=O)N(C3CCCCC3)C(=O)[C@@H]2C2c3ccccc3C=CN21 (some centres not stated)	-3%	2%	-35*	7%	-3%	-25%	-16%	-16%	6%	-3%
COc1cc2c(cc1OC)CN(C(=O)CSc1nc3[nH]ncc3c(=O)n1-c1ccccc1)CC2	-1%	-14%	-3	12%	1%	-6%	?	?	-25%	6%
Cc1cc(O)c(C=Nc2ccc(Cl)cn2)c(=O)o1	27%	5%	2	305%	nt	nt	nt	nt	nt	nt
O=C1NCCCc2c1oc1ccc(O)cc21	2%	-17%	2	-35%	nt	nt	nt	nt	nt	nt
COc1cc(=O)[nH]c(SCc2c(F)c(F)c(F)c(F)c2F)n1	0%	7%	11	12%	nt	-5%	-4%	-7%	nt	5%
Cc1c(N2C(=O)/C(=C3/C(=O)N(C)c4ccccc43)SC2=S)c(=O)n(-c2ccccc2)n1C	3%	-1%	-8	-8%	nt	nt	nt	nt	nt	nt
Cc1cc(C)cc(C(=O)N(C)[C@H](Cc2ccc(-c3ccccc3)cc2)C(=O)N[C@@H](Cc2c[nH]c3ccccc23)C(=O)O)c1	4%	1%	0	5%	nt	?	16µM*	16µM*	nt	?
O=C1CCCCC2CCCCN12 (configuration not stated)	1%[201 µM]	-3%[201 µM]	-6	-3%[136 µM]	nt	nt	nt	nt	nt	nt
COc1ccc(-n2nc3c(c2NC(=O)C(=O)NCc2ccccc2)CSC3)cc1	0%	4%	nt	nt	nt	nt	nt	nt	nt	nt
COc1cccc(Cn2cccc(NC(=O)NC3CCCCC3)c2=O)c1	2%	5%	-21	12%	0%	-21%	-9%	-11%	5%	2%
Cc1cc(C)c(NC(=O)Cn2ccn(-c3cccc(Cl)c3)c(=O)c2=O)c(C)c1	7%	1%	nt	nt	nt	nt	nt	nt	nt	nt
COc1ccc(C(=O)NCC(c2cccnc2)N2CCN(c3ccccc3F)CC2)cc1OC (configuration not stated)	-20%	-5%	nt	nt	nt	nt	nt	nt	nt	nt
O=C(O)CSc1cc(NS(=O)(=O)c2ccc(Br)cc2)c2ccccc2c1O	nt	nt	-44*	nt	nt	nt	nt	nt	nt	nt
O=C(CSc1nnc(-c2ccccc2)n1-c1ccccc1)NCc1ccco1	3%	0%	2	-7%	nt	nt	nt	nt	nt	nt	RGS12 GoLoco inh-2=7%
O=C(c1ccc(F)cc1)n1nc(-c2cccnc2)nc1NCc1ccccc1	-2%	-3%	nt	nt	nt	nt	nt	nt	nt	nt
O=C1NC(=Nc2ccccc2)S/C1=C\C=C\c1ccco1	1%	6%	3	122%	nt	nt	nt	nt	nt	nt
CC1(C)C(=O)NC2=C1C(=O)C(=O)c1ccccc12	-27%	?	-76*	-13%	nt	4µM*	?	-18%	nt	-2%
CCCCn1c(=O)[nH]c2nc3cc(NC(C)=O)ccc3nc2c1=O	-3%	4%	-1	10%	nt	nt	nt	nt	nt	nt	RGS12 GoLoco inh-2=77%
C=CCOc1ccc(C2OC34CCCCC3C(C#N)(C#N)C2(C#N)C(=N)O4)cc1 (configuration not stated)	2%	3%	-3	-73%	nt	nt	nt	nt	nt	nt
CO/N=C(/C(=O)N[C@H]1C(=O)N2C(C(=O)O)=C(COC(C)=O)CSC12)c1csc(N)n1 (some centres not stated)	0%	4%	0	7.9µM*	nt	nt	nt	nt	nt	nt	RGS12 GoLoco inh-2=3%
O=C1NCCCC2c3cc(O)c4ccccc4c3OC12N1CCCCC1 (configuration not stated)	-5%	-28%	-57*	-24%	-25%	-67%	-31%	-14%	-3%	-19%
CC(=O)Nc1cc(OC(C)=O)c2nonc2c1OC(C)=O	-22%	1.6µM*	-77*	-16%	-25%	-63%	-32%	-13%	1%	?
COc1ccc(S(=O)(=O)Nc2ccc(O)c3ccccc23)cc1	-1%	?	-3	-24%	-2%	-4%	-4%	0%	-9%	4%
